Screening results as filed in PubChem BioAssay.
The list is not random: actives were taken first. Their share in the collection is about 2.8%.
CF NFkB block: blocks PAF-induced NF-kB reporter in cystic fibrosis cells. KKLEB NF-kB-GFP reporter, GFP fluorescence overnight. inhibition, % at 5 µM. 360,000 tested, 0.86% active;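 active means at least 50% inhibition at 5 µM, scaled per plate between neutral and stimulator controls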;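 further: PAF is a Pseudomonas aeruginosa culture filtrate used as stimulus; plate controls were PAF-stimulated DMSO wells for no effect and unstimulated DMSO wells for full effect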
Shn3 inh set2: inhibitors of Schnurri-3 3'UTR reporter in osteoblasts; Clone20 osteoblast Shn3 3'UTR firefly luciferase, 24 h; inhibition, % at 12.5 µM; 360,000 tested, 0.52% active; AID 588674;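 active means mean inhibition of at least 75% with every replicate also reaching 75%; inconclusive means mean inhibition at least 75% but some replicate below; inactive means mean inhibition below 75%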;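 further: 0% = median of neutral control wells and 100% = pilot-screen positive control compound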
KKLEB tox: CF airway cell cytotoxicity counter-screen | 360,000 tested, 0.36% active | activity change (cytotoxicity), % at 5 µM | AID 602141 | KKLEB CF airway cells viability, ATPlite luminescence, overnight; stronger effect = lower value; cells stimulated with P. aeruginosa culture filtrate;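 active means corrected activity change at or below -50% at 5 µM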
Peg3 promoter: reduces Peg3 promoter-driven luciferase expression in HeLa. HeLa PEG-Prom luciferase reporter, luminescence, overnight. inhibition, % at 20 µM. 360,000 tested, 1.7% active;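 active means inhibition of at least 50% at 20 µM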
MITF TRPM1 inh: inhibitors of MITF-driven TRPM1 promoter in melanoma cells | SK-MEL-5 TRPM1 promoter luciferase, 24 h | inhibition, % at 12.5 µM | 330,000 tested, 0.83% active;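 active means mean inhibition across replicates of 60% or more, whatever share of single replicates reaches that level; inconclusive means some that reach 60%, reason not given; inactive means mean inhibition across replicates below 60%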
HIF-2a block: inhibitors of HIF-2a; 786-0 RCC cells HIF-2a reporter, luciferase luminescence, overnight; inhibition, % at 18.8 µM; 360,000 tested, 0.72% active; AID 624352;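 active means inhibition of the luminescence signal of 40% or more relative to plate controls, in a single-dose primary screen at 18.75 µM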
Active calls of the source: *.

CC(C)CNC(=O)C1(C)CCCN1C(=O)c1cccnc1Oc1ccccc1 (stereo not drawn) was read as CF NFkB block 18.8, Shn3 inh set2 4.4, KKLEB tox 0.3, Peg3 promoter -9.1 and HIF-2a block 2.8.
For O=C(Oc1c(CN2CCOCC2)cc(Cl)c2cccnc12)c1ccc(F)cc1 the results were CF NFkB block 2.9, Shn3 inh set2 60.4, KKLEB tox 11.8, Peg3 promoter 40.4, MITF TRPM1 inh 64.5* and HIF-2a block 28.4.
Screening O=C(O)c1cccc(N2C(=O)CSC2=S)c1 returned CF NFkB block 12.7, Shn3 inh set2 27.2, KKLEB tox 5.5, Peg3 promoter 6.9, MITF TRPM1 inh -1.7 and HIF-2a block 11.8.
`CCCCCCCOC(=O)C[N+](C)(C)CCOC1CC2CCC1(C)C2(C)C` (stereo not drawn) gave CF NFkB block 47.3, Shn3 inh set2 85.4*, KKLEB tox -38.3, Peg3 promoter 99.2*, MITF TRPM1 inh 93.8* and HIF-2a block -1.8.
Screening NC(Cc1ccc(C(F)(F)F)cc1)c1csc(Nc2cc(Oc3ccccc3)ncn2)n1 (stereo not drawn) returned CF NFkB block 90.6*, Shn3 inh set2 54.5, KKLEB tox -93.8*, Peg3 promoter 105.6* and HIF-2a block 11.4.
For CCCCCOc1ccc(CN2CCOCC2)cc1Cl the results were CF NFkB block -17.1, Shn3 inh set2 -126.0, KKLEB tox 9.0, Peg3 promoter -230.7, MITF TRPM1 inh -52.2 and HIF-2a block -185.2.
`Cc1onc(-c2ccccc2Cl)c1C(=O)Nc1ccccc1O` gave CF NFkB block -1.9, Shn3 inh set2 16.9, KKLEB tox 8.3, Peg3 promoter 2.2, MITF TRPM1 inh 7.7 and HIF-2a block 6.1.
For CCCC[C@@H]1CNC(=S)N1CCCC the results were CF NFkB block 8.4, Shn3 inh set2 -10.8, KKLEB tox -5.4, Peg3 promoter 8.8, MITF TRPM1 inh 3.4 and HIF-2a block 19.9.
Screening O=C(c1ccccc1)N1CCOC(O)(c2ccccc2)C1c1ccccc1 (stereo not drawn) returned CF NFkB block -33.7, Shn3 inh set2 7.2, KKLEB tox 14.9, Peg3 promoter 15.3, MITF TRPM1 inh -3.4 and HIF-2a block -6.0.
COc1cccc(/C=C/C(=O)c2ccc3c(c2)OCO3)c1OC was read as CF NFkB block 5.5, Shn3 inh set2 -25.9, KKLEB tox -15.7, Peg3 promoter -219.3 and HIF-2a block -198.1.
Screening COc1ccc(S(=O)(=O)N(C(=O)c2ccco2)c2cc3sc(=O)oc3c3ccccc23)cc1 returned CF NFkB block 70.6*, Shn3 inh set2 1.3, KKLEB tox -31.1, Peg3 promoter 19.4, MITF TRPM1 inh 24.5 and HIF-2a block -11.8.
For CC(C)Sc1nnc(NC(=O)c2ccc3c(c2)OCO3)s1 the results were CF NFkB block -29.1, Shn3 inh set2 -83.3, KKLEB tox 8.2, Peg3 promoter -391.3, MITF TRPM1 inh -91.2 and HIF-2a block -233.8.
O=C(CNc1ccccc1OC(F)F)N1CCc2ccccc21 was read as CF NFkB block -7.9, Shn3 inh set2 -142.2, KKLEB tox 9.0, Peg3 promoter -347.1, MITF TRPM1 inh -116.1 and HIF-2a block -340.2.
COc1ccc(/C=C/CN2CCC(C(=O)NC(c3ccc(F)cc3)c3ccc4ccccc4n3)CC2)cc1 (stereo not drawn) was read as CF NFkB block 10.0, Shn3 inh set2 -22.7, KKLEB tox -17.8, Peg3 promoter 102.0* and HIF-2a block -24.8.
OC(c1cc(C(F)(F)F)nc2c(Cl)cc(Cl)cc12)C1CCCCN1 (stereo not drawn) was read as CF NFkB block 5.8, Shn3 inh set2 4.1, KKLEB tox -3.8, Peg3 promoter 108.6*, MITF TRPM1 inh -10.3 and HIF-2a block 2.8.
For COc1ccc(CC(N)c2csc(NC(=O)NCc3ccccc3)n2)cc1 (stereo not drawn) the results were CF NFkB block 6.2, Shn3 inh set2 -7.8, KKLEB tox -10.9, Peg3 promoter 22.2 and HIF-2a block 3.8.
Screening COc1ccc(CCNC(=O)Nc2nc(C(N)Cc3ccccc3)cs2)cc1OC (stereo not drawn) returned CF NFkB block -7.9, Shn3 inh set2 27.6, KKLEB tox -1.7, Peg3 promoter 17.4 and HIF-2a block 12.0.
COc1cccc(-c2nc(C(=O)NCC3CCCO3)cc3c2[nH]c2ccccc23)c1 (stereo not drawn) was read as CF NFkB block -43.8, Shn3 inh set2 12.7, KKLEB tox 3.7, Peg3 promoter 55.7*, MITF TRPM1 inh -2.9 and HIF-2a block -9.8.
`Cc1ccc(S(=O)(=O)N2[C@H](CC(=O)c3cccs3)OC[C@@H]2C)cc1` gave HIF-2a block 1.5.
Cc1ccc(-n2nc3c([n+]2[O-])CCc2c-3no[n+]2[O-])cc1 was read as CF NFkB block -1.5, Shn3 inh set2 89.9*, KKLEB tox 9.0, Peg3 promoter 2.4, MITF TRPM1 inh 23.8 and HIF-2a block -24.8.
`CC(C)(C)N/C=C(\C#N)S(=O)(=O)c1ccc(Br)cc1` gave CF NFkB block 8.2, Shn3 inh set2 -10.2, KKLEB tox -2.6, Peg3 promoter 4.3 and HIF-2a block 8.1.
C(=N\Nc1nc(-c2ccccc2)cs1)/c1cccs1 was read as CF NFkB block -3.9, Shn3 inh set2 -52.6, KKLEB tox -1.2, Peg3 promoter -308.1, MITF TRPM1 inh -46.7 and HIF-2a block -272.9.
CN(C)CCCN(C(=O)CCc1ccccc1)c1nc2ccc(Br)cc2s1 was read as CF NFkB block 23.8, Shn3 inh set2 -0.7, KKLEB tox -20.6, Peg3 promoter 106.4*, MITF TRPM1 inh 87.3* and HIF-2a block -2.6.
For FC(F)(F)c1ccc(Oc2ccc3cc(Br)ccc3c2)nc1 the results were CF NFkB block -9.8, Shn3 inh set2 -6.0, KKLEB tox 14.4, Peg3 promoter -68.2, MITF TRPM1 inh -19.2 and HIF-2a block -86.6.
`O=C(CN(Cc1ccccc1F)C(=O)c1csnn1)NC1CCCCC1` gave CF NFkB block -8.9, Shn3 inh set2 -10.0, KKLEB tox 1.5, Peg3 promoter 4.5, MITF TRPM1 inh -13.2 and HIF-2a block 56.6*.
Screening CC1(C)Cc2c(sc(NC(=O)c3ccc(C(=O)c4ccccc4)cc3)c2C#N)C(C)(C)N1 returned CF NFkB block -4.7, Shn3 inh set2 15.4, KKLEB tox -9.9, Peg3 promoter 15.9, MITF TRPM1 inh 8.5 and HIF-2a block -1.3.
